Screens as filed in PubChem BioAssay.
CYP2C19 activ = cytochrome P450 2C19 (human) activation; activation factor at 5 µM; P33261; recombinant CYP2C19, luciferin-H EGE luminescence; active compounds read high; 0 = fully inhibited enzyme, 1 = untreated enzyme; 96,000 tested, under 10 active;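 active = activation factor of at least 2 at 5 µM in the primary screen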;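 also: 0 = wells with 2.5 mM tranylcypromine and 1 = vehicle-only wells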
sEH inh = inhibitors of human soluble epoxide hydrolase. P34913. recombinant human sEH enzymatic activity assay. inhibition, % at 2 µM. actives 0.34% (n = 91,000); in the data active = inhibition above about 80%
Target sequence (P34913 whole entry, looked up): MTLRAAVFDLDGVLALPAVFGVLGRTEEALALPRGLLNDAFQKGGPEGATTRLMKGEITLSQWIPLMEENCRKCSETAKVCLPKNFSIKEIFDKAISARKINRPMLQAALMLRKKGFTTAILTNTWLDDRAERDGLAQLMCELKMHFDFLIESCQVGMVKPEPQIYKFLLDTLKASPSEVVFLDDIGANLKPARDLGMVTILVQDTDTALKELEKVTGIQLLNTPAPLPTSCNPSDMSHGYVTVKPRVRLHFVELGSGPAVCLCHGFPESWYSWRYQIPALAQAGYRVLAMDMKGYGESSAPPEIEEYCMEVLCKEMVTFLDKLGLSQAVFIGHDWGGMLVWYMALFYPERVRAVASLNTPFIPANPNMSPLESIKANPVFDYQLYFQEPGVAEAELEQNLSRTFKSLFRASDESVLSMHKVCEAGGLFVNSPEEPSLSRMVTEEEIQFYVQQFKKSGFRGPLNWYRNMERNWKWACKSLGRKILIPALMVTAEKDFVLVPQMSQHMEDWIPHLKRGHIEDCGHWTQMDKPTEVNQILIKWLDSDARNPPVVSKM
CYP2C9 activ = CYP2C9 (human) activation. P11712. recombinant CYP2C9, luciferin-H conversion, luminescence; active compounds read high; factor 1 = untreated enzyme, 0 = blocked. activation factor at 5 µM. actives 1.4% (n = 96,000). AID 1024;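 active = activation factor of 2 or more for CYP2C9 at a 5 µM dose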;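 also: 0 = sulfaphenazole-blocked wells and 1 = vehicle-only wells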
CYP2C19 inhib = blocks human cytochrome P450 2C19; inhibition, % at 5 µM; CYP2C19 Supersomes, luciferin-H EGE luminescence, 30 min; P33261; actives 21% (n = 96,000);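 active = CYP2C19 inhibition above a set limit at 5 µM in the primary screen, cut at about 50% in these data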;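 also: plate controls were negative control wells for no effect and 2.5 mM tranylcypromine positive control for full effect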
CYP2C9 inhib = inhibitors of human CYP2C9; actives 20% (n = 96,000); inhibition, % at 5 µM; P11712; CYP2C9 Supersomes, luciferin-H conversion, luminescence;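 active = blocking of liver enzyme CYP2C9 beyond about 50% at 5 µM, limit read from the data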
sEH act = activators of human soluble epoxide hydrolase | purified human sEH enzymatic activity, activator screen | activation, % at 2 µM | P34913 | actives 0.04% (n = 91,000); in the data active = activation above about 37%
* = called active by the depositor; . = no result given. This is a sample that favours compounds with a hit; in the whole collection about 27% have one here.

SMILES	CYP2C19 activ	sEH inh	CYP2C9 activ	CYP2C19 inhib	CYP2C9 inhib	sEH act
O=C(Nc1ccc(N2CCCCC2)cc1)c1cncc(Br)c1	0.7	10	0.9	26	8	-11
Cc1ccc(S(=O)(=O)C2CCOC2=O)cc1 (stereo unspecified)	1	-11	0.9	-2	9	11
CCN1C(=O)c2cccc3c(NC(=O)C(C)(C)C)ccc1c23	0.9	10	0.8	6	22	-10
FC(F)(F)c1cc(-c2ccccc2)nc(NCc2cccnc2)n1	0.1	11	0.3	93*	73*	-12
O=C(CSc1nnc(-c2ccncc2)n1-c1ccc(Cl)cc1)NCc1cccs1	0	4	0.2	96*	77*	-4
O=C(Nc1cccc(F)c1)N1CC=C(c2ccc(Cl)cc2)CC1	0	30	0	96*	96*	-31
O=C(CCn1c(=O)c2ccccc2n(CC(=O)NCCC2=CCCCC2)c1=O)NCc1ccco1	1	7	0.7	2	35	-3
CCOc1ccc(C(=S)NC2CCCCC2)cc1OC	0.9	5	1	13	0	-3
O=C1CC(c2ccc(F)cc2)C2=C(CCCC2=O)N1 (stereo unspecified)	1	5	1.1	-4	-11	-4
COc1ccc(C2C(C#N)=C(C)NC3=C2C(=O)c2ccccc23)cc1 (stereo unspecified)	0.9	.	0.9	11	13	.
CCn1cc(C(=O)N2CCN(c3ccccn3)CC2)c2cc(OC)c(OC)cc2c1=O	0.9	.	0.4	12	60*	.
CCc1nnc(NC(=O)C(C)N2C(=O)C3C4C=CC(C4)C3C2=O)s1 (stereo unspecified)	1.2	-11	1	-16	3	12
Cc1ccccc1Oc1cccc(C(=O)/C(C#N)=C/N(C)C)c1	0.1	1	0.2	89*	79*	-3
CCC(C)(C)NC(=O)C(c1cccc(OC)c1)N(C(=O)c1ccn[nH]1)c1cccc(OC)c1 (stereo unspecified)	0.3	-2	0.8	74*	23	6
CCN(CC)C(=O)CSc1nnc([C@H](Cc2c[nH]c3ccccc23)NC(=O)OC(C)(C)C)o1	0.5	20	0.4	53*	62*	-18
COc1ccc(N(CC(=O)Nc2ccc(S(=O)(=O)N3CCOCC3)cc2)S(=O)(=O)c2ccccc2)cc1	0.7	25	0.5	28	48	-23
O=C(CSc1nnc(Cc2cc(=O)[nH]c(=O)[nH]2)n1-c1ccc(F)cc1)NC1CCCC1	1.2	1	1.1	-17	-7	1
CC1=C(C(=O)OC(C)C)C(c2cccnc2)C2=C(CC(C)(C)CC2=O)N1 (stereo unspecified)	.	7	.	.	.	-6
CCOC(=O)/C=C/S(=O)(=O)c1ccc(NC(C)=O)cc1	0.9	-3	0.7	9	26	5
Cc1ccccc1C(C(=O)NCc1ccccc1)N(Cc1ccco1)C(=O)c1ccccn1 (stereo unspecified)	0.5	-6	0.7	54*	34	4
COc1ccccc1NC(=O)N(Cc1ccco1)Cc1cc2cccc(C)c2[nH]c1=O	0.1	5	0.2	90*	82*	-9
COc1cc(NC(=O)CN2CCN(Cc3ccc4c(c3)OCO4)CC2)cc(OC)c1	0.5	-3	0.5	49	47	5
COc1ccc(C)cc1NC(=O)CC(O)(C(F)(F)F)C(F)(F)F	0.4	-8	0.9	62*	14	10
CCOc1ccc(N2C(=O)/C(=C/c3cccs3)N(CC(=O)OC)C2=S)cc1	0.8	-7	1	22	-2	8
COc1c(C)cccc1C(=O)Nc1ccc(N2CCN(S(C)(=O)=O)CC2)cc1	1	-10	1	-1	-1	10
SMILES	CYP2C19 activ	sEH inh	CYP2C9 activ	CYP2C19 inhib	CYP2C9 inhib	sEH act
COc1ccc(CN2CCN(S(=O)(=O)c3ccccc3)CC2)cc1Br	0	0	0	99*	96*	1
OCCN(CCO)CC(O)COCCC12CC3CC(CC(C3)C1)C2 (stereo unspecified)	0.8	-1	0.9	18	13	0
COc1ccc(NC(C)=O)cc1NC(=O)CN1CCN(CC(=O)Nc2ccc(Cl)cc2)CC1	0.3	7	0.8	67*	25	-7
Cc1cc(C)n(CC(=O)N2c3ccccc3Sc3ccccc32)n1	0.3	3	0.6	67*	38	0
CCN(c1ccccc1)S(=O)(=O)c1cc(C(=O)O)ccc1C	1	6	1	4	1	-3
CN(C=O)CP(=O)(O)CN1CCCCC1	1.2	.	1.2	-19	-20	.
Cc1cccc(NC(=O)C2(c3ccccc3)CC2(Cl)Cl)c1 (stereo unspecified)	0.4	1	0.5	61*	52*	0
CCCS(=O)(=O)N1CCN(C(=O)c2cccc(OC)c2)CC1	0.2	.	0.9	78*	11	.
Cc1cc(C(F)(F)F)c(C#N)c(N2CCOCC2)n1	1	0	1.6	2	-57	-1
CCSc1nc2ccccc2n1C(=O)/C=C\c1ccc(OC)c(OC)c1	1	2	0.9	4	10	0
CCc1ccc(C(=O)N2CCN(c3ccc(F)cc3)CC2)s1	0.1	1	0.5	87*	48	-1
CCC(=O)n1nc(-c2ccccc2)nc1NCc1ccccc1	0.8	8	0.8	16	16	-5
COc1ccccc1-c1nnc(NC(=O)C(C)C)s1	0.7	.	0.8	28	20	.
CCOc1cccc(CN2CCN(c3cccc(C(F)(F)F)c3)CC2)c1O	0.1	-6	0.4	93*	65*	6
O=C(Nc1ccc2c(c1)C(=O)N(C1CCCCC1)C2=O)C1CCCO1 (stereo unspecified)	0.6	6	0.3	44	72*	-4
Cc1ccc(CCNC(=O)c2ccc(CS(=O)(=O)Cc3ccccc3F)o2)cc1	0.2	27	0	75*	98*	-27
COc1ccc(S(=O)(=O)N2CCCN(CC(=O)Nc3ccc(OC)c(Cl)c3)CC2)cc1	0.4	11	1.1	59*	-6	-12
CN(C(=O)C12CC3CC(CC(C3)C1)C2)C1(C)CCS(=O)(=O)C1 (stereo unspecified)	1	2	1.1	-1	-9	-3
COc1ccc(Cn2nnnc2C(C(C)C)N2CCN(c3ccccc3OC)CC2)cc1 (stereo unspecified)	0.1	-12	0	92*	97*	12
COc1ccccc1N1CCN(C(=O)c2ccc(S(=O)(=O)N3CCCCCC3)cc2)CC1	0.5	2	0.3	52*	71*	3
COc1ccc2c(c1)-c1ccccc1S(=O)(=O)N2C(C)=O	0.9	10	0.9	14	14	-8
